In PubChem BioAssay (Tox21) one finds Potency, outcome and PLD induction data, which are given here for nine compounds.

Several values for one entry are separate records, joined by “and”; a condition that tells them apart may be missing. Equal entries are not always repeated. Values without a mark were called inactive. Results filed as inconclusive are left out. Activity calls are given as the source filed them. Unless noted, the call rests on the fitted dose curve; in most records, active means well fitted curve in the direction sought with a large enough effect in the repeat runs; inconclusive means weak or mixed curves; inactive means no such curve, though single readings can be large; an effect the other way counts as inactive or inconclusive.

A short description of experiment [1]: qHTS assay to identify small molecule antagonists of the estrogen receptor alpha (ER-alpha) signaling pathway using the BG1 cell line in the presence of 0.1 nM 17-beta-estradiol - cell viability counter screen (AID 1259241). Further: nearly all actives have a fitted effect of over 40% in size. Further: potency means the concentration at half of the fitted maximal effect. Summed up:
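Estradiol-stimulated (0.1 nM) VM7Luc4E2 cells exposed to compounds 22 hr; viability measured by fluorescence of cleaved CellTiter-Fluor substrate after 30 min.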
In general terms: qHTS replaces the single test concentration by a dilution series.

Experiment [2] addresses Androgen receptor (Homo sapiens) (UniProt P10275). The experiment is described as follows: qHTS assay to identify small molecule antagonists of the androgen receptor (AR) signaling pathway using the MDA cell line in the presence of 0.5 nM R1881 (AID 1259243). Further: potency means the concentration at half of the fitted maximal effect; nearly all actives have a fitted effect of over 50% in size. Summed up:
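Antagonist mode quantitative HTS in MDA-kb2 MMTV-luciferase cells, agonist R1881 at 0.5 nM final, 16 hr exposure at 37C and 0% CO2, luminescent detection.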

Experiment [3] in a line: qHTS assay to identify small molecule phospholipidosis (PLD) inducers (AID 1259344; active means well fitted curve in the direction sought with a large enough effect; an effect the other way counts as inactive or inconclusive; further: on the % scale 0 is the no-effect control and ±100 the full control effect). The procedure, abridged:
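After 4 h attachment on collagen I, HepG2 cells were dosed with compound alongside LipidTOX Red, kept 24 h at 37 C, fixed, and imaged for lamellar phospholipid pits.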

Experiment [4] can be described thus: qHTS assay to identify small molecule HDAC inhibitors (AID 1259364).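 Further: wild-type HCT-116 cells with endogenous class I/II HDAC activity; top concentration of the series differs between compounds; on the % scale 0 is the no-effect control and ±100 the full control effect; nearly all actives have a fitted effect of over 45% in size.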 The procedure, abridged:
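Quantitative high-throughput format: overnight-seeded HCT-116 cells got compounds for 2 hr at 37C; HDAC-Glo I/II reagent added, 30 min RT, luminescence measured.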

Experiment [5] in a line: qHTS assay to identify small molecule HDAC inhibitors - cell viability counter screen (AID 1259365). Further: series mostly up to about 92 µM; on the % scale 0 is the no-effect control and ±100 the full control effect; nearly all actives have a fitted effect of over 50% in size. The procedure, abridged: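 After overnight seeding at 1,500 cells per well, wild-type HCT-116 cultures took up compounds in DMSO for 2hr at 37 C. Viable cell content came from luminescence with CellTiter-Glo.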
Experiment [6] can be described thus: qHTS assay to identify small molecule agonists of the sonic hedgehog signaling (Shh) pathway - cell viability counter screen (AID 1259366). Further: nearly all actives have a fitted effect of over 50% in size. Further: potency means the concentration at half of the fitted maximal effect. The procedure, abridged: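 Same-well cytotoxicity read. Gli1-Luc reporter 3T3 cells; compounds 24hr, 37C/5% CO2; CellTiter-Fluor fluorescence.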
Experiment [7] is described as follows: qHTS assay to identify small molecule antagonists of the sonic hedgehog signaling (Shh) pathway - cell viability counter screen (AID 1259367). Further: on the % scale 0 is the no-effect control and ±100 the full control effect; nearly all actives have a fitted effect of over 55% in size. Summed up: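 Conditioned medium drove Shh signaling in 3T3 Gli1-Luc cells exposed to compounds at 37C and 5% CO2. Viability was determined from CellTiter-Fluor fluorescence, with reagent incubated 1 hr after 23 hr of treatment.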

Experiment [8] in a line: qHTS assay to identify small molecule agonists of the sonic hedgehog signaling (Shh) pathway (AID 1259368; calls by dose curve;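 further: NIH/3T3-derived 3T3Gli1-Luc cells carrying a stable Gli1-driven firefly luciferase reporter; series mostly up to about 92 µM; on the % scale 0 is the no-effect control and ±100 the full control effect; nearly all actives have a fitted effect of over 15% in size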). The procedure, abridged: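 Quantitative high-throughput format using a Gli1-driven firefly luciferase reporter line derived from NIH/3T3 cells. After a 24 hr compound treatment at 37 C and 5% CO2, luminescence reported Gli1 response element activity.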
A short description of experiment [9]: qHTS assay to identify small molecule antagonists of the sonic hedgehog signaling (Shh) pathway (AID 1259369; calls by dose curve; further: nearly all actives have a fitted effect of over 45% in size; further: potency means the concentration at half of the fitted maximal effect). The procedure, abridged:
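Stable Gli1-Luc reporter NIH/3T3 clone; quantitative HTS in stimulated mode with conditioned medium. Luminescence measured after 24hr compound treatment at 37 C.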

Experiment [10] has as its target Estrogen receptor beta (Homo sapiens) (UniProt Q92731). The experiment is described as follows: qHTS assay to identify small molecule agonists of the estrogen receptor beta (ER-beta) signaling pathway (AID 1259377; active means well fitted activation curve with a large enough effect in the signal ratio in the repeat runs, not every such curve was filed as active; the % refers to the signal ratio; further: potency means the concentration at half of the fitted maximal effect; on activation: on the % scale 0 is the no-effect control and ±100 the full control effect). The procedure, abridged:
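Read-out: beta-lactamase FRET fluorescence. Cell line: ER-beta-UAS-bla HEK293T in 2% charcoal-stripped FBS. Exposure: 16 hr at 37C. Substrate step: 2 h at room temperature.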

The target is the same in experiment [11]. The experiment is described as follows: qHTS assay to identify small molecule antagonists of the estrogen receptor beta (ER-beta) signaling pathway (AID 1259378; active means well fitted inhibition curve with a large enough effect in the signal ratio in the repeat runs, not every such curve was filed as active; the % refers to the signal ratio; further: potency means the concentration at half of the fitted maximal effect). Summed up: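 ER-beta-UAS-bla HEK293T (GripTite) cells in 2% charcoal-stripped FBS medium were preincubated 6 hr at 37C, dosed with compound, then stimulated with 1 nM E2 (final) for 16 hr; beta-lactamase reporter read by B/G FRET fluorescence after 2 hr substrate loading.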

Experiment [12] in a line: qHTS assay to identify small molecule agonists of the androgen receptor (AR) signaling pathway in the presence of an antagonist - cell viability counter screen (AID 1259379). Further: nearly all actives have a fitted effect of over 25% in size. Further: potency means the concentration at half of the fitted maximal effect. The procedure, abridged: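 Nilutamide-containing (3.0uM final) MDA-kb2 cultures, 3,000 cells/well, were treated with compounds across 15 concentrations. After 16 hr at 37C with no CO2, cell viability was determined by CellTiter-Fluor fluorescence in the luciferase assay wells.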

Experiment [13] has as its target Androgen receptor (Homo sapiens) (UniProt P10275). Kind of experiment: qHTS assay to identify small molecule agonists of the androgen receptor (AR) signaling pathway in the presence of an antagonist (AID 1259381; calls by dose curve; further: on the % scale 0 is the no-effect control and ±100 the full control effect; nearly all actives have a fitted effect of over 15% in size). The procedure, abridged:
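Reporter-gene luminescence from MDA-kb2 cells exposed 16hr at 37C (0% CO2) to 15-point compound titrations with 3.0uM final nilutamide as AR antagonist.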

Experiment [14] in a line: qHTS assay to identify small molecule antagonists of the estrogen receptor beta (ER-beta) signaling pathway - cell viability counter screen (AID 1259382). Further: nearly all actives have a fitted effect of over 55% in size. Further: potency means the concentration at half of the fitted maximal effect. The procedure, abridged: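 Viability is scored by CellTiter-Glo luminescence (30 min, room temperature) in ER-beta-UAS-bla HEK293T wells already read for reporter fluorescence. Compound exposure lasts 16 hr at 37C alongside 1nM 17-beta-estradiol in charcoal-stripped serum medium.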

Experiment [15] has as its target Estrogen receptor (Homo sapiens) (UniProt P03372). Kind of experiment: qHTS assay to identify small molecule agonists of the estrogen receptor alpha (ER-alpha) signaling pathway in the presence of an antagonist (AID 1259383; calls by dose curve; further: nearly all actives have a fitted effect of over 15% in size; further: potency means the concentration at half of the fitted maximal effect; on activation: top concentration of the series differs between compounds; on the % scale 0 is the no-effect control and ±100 the full control effect). The procedure, abridged:
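Readout was ERE-driven luciferase luminescence in VM7Luc4E2 cells, which express full-length ER-alpha endogenously. Compounds were tested at 15 concentrations for 22hr alongside 10.0nM ICI-182,780 (final concentration).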

For experiment [16] the target is unchanged. The experiment is described as follows: qHTS assay to identify small molecule antagonists of the estrogen receptor alpha (ER-alpha) signaling pathway using the BG1 cell line in the presence of 0.1 nM 17-beta-estradiol (AID 1259244). Further: on the % scale 0 is the no-effect control and ±100 the full control effect; nearly all actives have a fitted effect of over 50% in size. Summed up: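 Reporter is a stably transfected luciferase under four estrogen responsive elements in VM7Luc4E2 cells expressing native full-length ER-alpha; inhibition of 0.1 nM (final) 17beta-estradiol-driven signal over 22 h is read by luminescence.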

The nature of experiment [17]: qHTS assay to identify small molecule agonists of the estrogen receptor beta (ER-beta) signaling pathway - cell viability counter screen (AID 1259380). Further: nearly all actives have a fitted effect of over 30% in size. Further: potency means the concentration at half of the fitted maximal effect. Summed up: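 Steps: plate ER-beta-UAS-bla HEK293T cells, rest 6 hr; add compounds in DMSO; incubate 16 hr at 37C, 5% CO2; add FRET substrate 2 hr; add CellTiter-Glo, wait 30 min at room temperature; read luminescence.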

Experiment [18] in a line: qHTS assay to identify small molecule agonists or antagonists of the thyroid stimulating hormone receptor (TSHR) signaling pathway - wild type cell line counter screen (AID 1259384; calls by dose curve; further: on the % scale 0 is the no-effect control and ±100 the full control effect). Summed up:
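Wild-type HEK293 cells were plated 18 h at 37 C/5% CO2, pin-dosed with compound plus Ro20-1724 medium, held 30 min at room temperature, then given cAMP-d2 and anti-cAMP-cryptate; fluorescence was read after 1 h. Fifteen concentrations, triplicate.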

Experiment [19] concerns the target Thyrotropin receptor (Homo sapiens) (UniProt P16473). Kind of experiment: qHTS assay to identify small molecule antagonists of the thyroid stimulating hormone receptor (TSHR) signaling pathway (AID 1259385; calls by dose curve; further: on the % scale 0 is the no-effect control and ±100 the full control effect; nearly all actives have a fitted effect of over 20% in size). Summed up: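 TSHR-HEK293 cells were plated and held 18 h at 37C/5% CO2, then given compound plus Ro20-1724 and stimulated with TSH at 1.5 ng/mL final. After 30 min at room temperature, cAMP was detected with cAMP-d2/anti-cAMP-cryptate (1 h) by fluorescence.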

Sequence of Androgen receptor (Homo sapiens) (P10275 whole entry, looked up): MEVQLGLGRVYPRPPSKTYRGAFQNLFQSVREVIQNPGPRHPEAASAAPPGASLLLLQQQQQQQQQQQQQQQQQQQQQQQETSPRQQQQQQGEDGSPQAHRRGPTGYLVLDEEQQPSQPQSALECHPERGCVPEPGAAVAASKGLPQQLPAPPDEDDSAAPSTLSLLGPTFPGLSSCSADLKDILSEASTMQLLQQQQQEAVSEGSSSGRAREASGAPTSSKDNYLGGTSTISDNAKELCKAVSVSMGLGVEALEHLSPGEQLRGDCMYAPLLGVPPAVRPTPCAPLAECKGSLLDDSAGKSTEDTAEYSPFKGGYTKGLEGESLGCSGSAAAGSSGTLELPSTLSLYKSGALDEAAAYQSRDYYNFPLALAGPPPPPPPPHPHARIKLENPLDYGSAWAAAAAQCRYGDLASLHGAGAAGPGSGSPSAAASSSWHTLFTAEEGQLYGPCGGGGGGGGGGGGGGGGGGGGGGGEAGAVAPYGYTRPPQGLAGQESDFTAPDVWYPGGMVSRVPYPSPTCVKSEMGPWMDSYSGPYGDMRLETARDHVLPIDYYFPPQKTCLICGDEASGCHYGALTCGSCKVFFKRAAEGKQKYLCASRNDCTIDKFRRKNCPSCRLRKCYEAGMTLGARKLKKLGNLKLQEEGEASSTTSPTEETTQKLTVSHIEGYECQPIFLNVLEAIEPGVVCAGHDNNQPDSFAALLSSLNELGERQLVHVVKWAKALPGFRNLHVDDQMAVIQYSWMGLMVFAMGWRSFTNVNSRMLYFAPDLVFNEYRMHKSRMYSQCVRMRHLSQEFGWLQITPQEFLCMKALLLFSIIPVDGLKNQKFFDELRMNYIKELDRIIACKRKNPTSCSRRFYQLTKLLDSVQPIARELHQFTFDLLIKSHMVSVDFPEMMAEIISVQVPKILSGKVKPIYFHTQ
Sequence of Estrogen receptor (Homo sapiens) (P03372 whole entry, looked up): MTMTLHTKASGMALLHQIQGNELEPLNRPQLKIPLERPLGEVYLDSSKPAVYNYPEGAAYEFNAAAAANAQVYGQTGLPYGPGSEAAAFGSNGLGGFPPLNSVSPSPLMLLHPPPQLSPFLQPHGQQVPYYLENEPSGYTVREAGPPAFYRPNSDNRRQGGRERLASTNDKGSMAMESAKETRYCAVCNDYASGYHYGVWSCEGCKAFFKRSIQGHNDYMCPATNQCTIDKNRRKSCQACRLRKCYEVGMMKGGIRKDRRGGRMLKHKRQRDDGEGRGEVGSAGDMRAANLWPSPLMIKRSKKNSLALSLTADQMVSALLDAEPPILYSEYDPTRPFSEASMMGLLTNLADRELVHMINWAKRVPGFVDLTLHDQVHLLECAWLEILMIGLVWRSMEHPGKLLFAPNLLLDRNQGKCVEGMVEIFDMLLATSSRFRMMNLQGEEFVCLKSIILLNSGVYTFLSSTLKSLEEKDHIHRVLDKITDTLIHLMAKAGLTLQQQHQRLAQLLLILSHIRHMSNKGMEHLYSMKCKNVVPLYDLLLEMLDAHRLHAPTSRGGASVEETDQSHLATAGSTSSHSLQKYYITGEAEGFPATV
Sequence of Thyrotropin receptor (Homo sapiens) (P16473 whole entry, looked up): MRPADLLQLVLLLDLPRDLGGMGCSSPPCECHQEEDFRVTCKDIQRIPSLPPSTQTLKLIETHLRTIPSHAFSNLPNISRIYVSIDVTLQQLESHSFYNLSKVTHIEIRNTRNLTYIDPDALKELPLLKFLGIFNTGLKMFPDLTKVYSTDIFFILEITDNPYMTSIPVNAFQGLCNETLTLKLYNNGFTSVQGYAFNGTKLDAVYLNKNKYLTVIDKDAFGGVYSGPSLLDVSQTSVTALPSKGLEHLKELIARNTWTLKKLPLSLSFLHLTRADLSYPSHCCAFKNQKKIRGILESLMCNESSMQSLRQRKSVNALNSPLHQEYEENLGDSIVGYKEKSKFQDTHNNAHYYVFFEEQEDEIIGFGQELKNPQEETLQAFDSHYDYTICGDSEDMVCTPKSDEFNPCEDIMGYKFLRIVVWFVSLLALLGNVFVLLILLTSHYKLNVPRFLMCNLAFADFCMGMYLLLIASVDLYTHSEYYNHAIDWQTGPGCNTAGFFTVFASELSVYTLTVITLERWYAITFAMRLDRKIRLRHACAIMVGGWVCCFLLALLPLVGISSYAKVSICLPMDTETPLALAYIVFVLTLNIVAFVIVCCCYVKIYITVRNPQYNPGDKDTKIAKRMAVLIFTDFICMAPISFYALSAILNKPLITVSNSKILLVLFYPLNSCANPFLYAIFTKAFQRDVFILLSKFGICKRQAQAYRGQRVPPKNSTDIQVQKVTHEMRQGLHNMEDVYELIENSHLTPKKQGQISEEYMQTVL
Sequence of Estrogen receptor beta (Homo sapiens) (Q92731 whole entry, looked up): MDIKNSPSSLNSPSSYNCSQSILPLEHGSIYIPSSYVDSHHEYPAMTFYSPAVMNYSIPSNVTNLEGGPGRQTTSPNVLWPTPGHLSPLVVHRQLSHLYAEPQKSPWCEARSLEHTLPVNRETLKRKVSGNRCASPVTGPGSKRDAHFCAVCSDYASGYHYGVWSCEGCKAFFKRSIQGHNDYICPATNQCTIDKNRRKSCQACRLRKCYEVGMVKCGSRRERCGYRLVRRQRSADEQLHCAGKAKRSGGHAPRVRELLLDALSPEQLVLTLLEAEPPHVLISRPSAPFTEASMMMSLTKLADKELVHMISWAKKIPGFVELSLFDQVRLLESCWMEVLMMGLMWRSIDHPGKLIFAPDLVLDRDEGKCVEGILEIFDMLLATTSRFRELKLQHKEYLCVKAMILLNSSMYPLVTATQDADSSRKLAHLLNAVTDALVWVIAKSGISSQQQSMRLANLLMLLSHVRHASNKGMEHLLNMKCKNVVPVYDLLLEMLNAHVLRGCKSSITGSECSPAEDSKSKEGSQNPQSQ

Take `O=C(NOCC1CC1)c1ccc(F)c(F)c1Nc1ccc(I)cc1Cl`: the Potency result in experiment [1], in [3], in experiment [4], in experiment [5], in [6] and in experiment [7] was “inactive” each time. Besides, the Potency entry in experiment [8], in experiment [10], in [13], in experiment [14] and in [15] was “inactive” in each case. The Potency is 8.41 µM (active) in experiment [2], 13.3 µM (active) in experiment [9], 8.41 µM (active) in experiment [11] and 29.8 µM (active) in experiment [12].

Take `CSc1ccc2c(c1)C(N1CCN(C)CC1)Cc1ccccc1S2` (stereo not drawn): the Potency result in experiment [1], in experiment [16], in experiment [4], in experiment [5], in experiment [8] and in experiment [15] was “inactive” each time. Moreover, the Potency was 23.7 µM (active) in experiment [6], 15 µM (active) in [9], 16.8 µM (active) in [17] and 16.8 µM (active) in experiment [14].

On to `O=C(c1ccc(O)cc1O)c1ccc(O)cc1O`, for which the Potency result in experiment [1], in experiment [16], in [5], in experiment [6], in experiment [8] and in experiment [12] was “inactive” throughout. The Potency entry in experiment [17], in experiment [14] and in experiment [19] was “inactive” in each case. Also, the Potency was 3.07 µM (active) and 3.06 µM (active) in experiment [2]; 17.2 µM (active) and 24.3 µM (active) in experiment [9]; 8.64 µM (active) and 7.7 µM (active) in experiment [10]; 9.7 µM (active) and 7.7 µM (active) in experiment [15]. In [18], the result was inactive.

Consider `CCC(C)(C)C1CCCCC1OC(C)=O` (stereo not drawn), for which the Potency entry in [1], in experiment [4], in experiment [6], in [7], in [8] and in [9] was “inactive” in each case. Also, the Potency entry in [12], in experiment [17], in experiment [14], in experiment [15] and in experiment [19] was “inactive” each time. Further, the compound was classed as inactive in experiment [18].

In the case of `CC(=O)S[C@@H]1CC2=CC(=O)CC[C@]2(C)[C@H]2CC[C@@]3(C)[C@@H](CC[C@@]34CCC(=O)O4)[C@H]12`, the Potency result in experiment [1], in [4], in experiment [5], in experiment [7], in [8] and in experiment [10] was “inactive” throughout. The Potency result in [12], in [15] and in experiment [19] was “inactive” in each case. Further, the PLD induction in experiment [3] was 5.04% [at 1.53 µM]. The Potency in experiment [17] was 30.6 µM (active). Besides, the compound was called inactive in [18].

Consider `Cc1[nH]cnc1C[C@H]1CCc2c(C)c3ccccc3n2C1=O`, for which the Potency entry in [1], in experiment [4], in [8] and in [10] was “inactive” in each case. The values for the Potency in [11] and in experiment [17] were 29.9 µM (active) and 4.74 µM (active), respectively. The call in experiment [18] was inactive.

As to `CSc1ccc(/C=C2/C(C)=C(CC(=O)O)c3cc(F)ccc32)cc1`, the Potency result in experiment [1], in experiment [3], in experiment [4], in [5], in experiment [6] and in [7] was “inactive” each time. For the same compound, the Potency entry in experiment [8], in [9], in [12], in experiment [13], in experiment [15] and in experiment [19] was “inactive” in each case. Also, in [17], the Potency is 10.6 µM (active). For the same compound, the compound was classed as inactive in [18].

Turning to `CCc1oc2ccccc2c1C(=O)c1cc(Br)c(O)c(Br)c1`, the Potency entry in [1], in experiment [3], in [4], in experiment [5], in [6] and in experiment [7] was “inactive” in each case. Moreover, the Potency entry in [8], in [9], in experiment [12], in [13], in experiment [14] and in [15] was “inactive” in each case. Besides, the Potency entry in experiment [19] was “inactive”. The call in experiment [18] was inactive.

In the case of `O=[N+]([O-])c1cc(Cl)c(Cl)c(Cl)c1Cl`, the results for the Potency in experiment [1], in experiment [6] and in experiment [12] were 68.3 µM (active), 24.2 µM (active) and 24.2 µM (active), respectively. Besides, the Potency entry in experiment [4], in [5], in experiment [7], in experiment [8], in experiment [17] and in experiment [14] was “inactive” throughout. For the same compound, in [18], the outcome was inactive.
